Source: PubChem BioAssay (several laboratories)
Most compounds without a hit are left out; they make up all but 1% or so of the library.
MEX-5 binding = C. elegans MEX-5 TCR-2 RNA binding activity; Q9XUB2; MEX-5/FITC-TCR2 RNA binding, fluorescence polarization; hits give low values; activity score (negative = inhibition of binding), % at 10 µM; 300,000 tested, 0.38% active;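 active means inhibition past about -25% in most replicates, and total fluorescence under double the plate's negative control median, limit read from the data; inconclusive means replicates evenly split on the limit, or fluorescence at least double controls; inactive means too little inhibition in most replicates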;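 further: 0% = DMSO and -100% = 5 µM competing unlabeled TCR2 RNA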
Target sequence (Q9XUB2 whole entry, looked up): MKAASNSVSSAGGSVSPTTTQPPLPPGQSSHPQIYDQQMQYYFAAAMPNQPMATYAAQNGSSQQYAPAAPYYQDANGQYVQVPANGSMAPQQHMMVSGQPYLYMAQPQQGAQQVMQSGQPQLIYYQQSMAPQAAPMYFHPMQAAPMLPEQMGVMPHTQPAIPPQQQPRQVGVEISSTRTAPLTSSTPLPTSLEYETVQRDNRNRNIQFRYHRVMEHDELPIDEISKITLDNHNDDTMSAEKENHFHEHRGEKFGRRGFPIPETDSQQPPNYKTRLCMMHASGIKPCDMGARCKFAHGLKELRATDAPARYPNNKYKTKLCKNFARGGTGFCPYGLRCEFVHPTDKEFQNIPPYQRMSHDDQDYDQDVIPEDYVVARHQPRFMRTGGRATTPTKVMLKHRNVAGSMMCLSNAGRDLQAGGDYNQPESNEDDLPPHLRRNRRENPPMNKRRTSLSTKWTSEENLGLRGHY
EBV gp42 inh = inhibitors of Epstein-Barr virus glycoprotein 42; inhibition, % (tested at 21.74 µM); AID 1085; Fluorescence polarization binding assay, mP read-out; 220,000 tested, 0.42% active; Q1HVG2; in the data active means inhibition above about 50%
ZTA DNA inh = ZTA (EBV) inhibition in EBNA-1 counter-screen | P03206 | ZTA-DNA binding, fluorescence polarization | 320,000 tested, 0.15% active | inhibition, % at 11 µM; in the data active means inhibition above about 33%
EBNA-1 inhibitor = blocks EBNA-1 binding to DNA; EBNA-1 DNA binding, fluorescence polarization; inhibition, % at 14.8 µM; 300,000 tested, 0.34% active; in the data active means inhibition above about 28%
Numbers without * were called inactive; ? = inconclusive; . = no result given; + = active, no number.

SMILES | MEX-5 binding | EBV gp42 inh | ZTA DNA inh | EBNA-1 inhibitor
CCCCc1ccc(/C=C2\C(=O)ON=C2c2ccccc2)s1 | -33.0* | -18.9 | -4.0 | -4.0
COc1cc(/C=C(\C#N)c2nc3ccc(C)cc3[nH]2)c([N+](=O)[O-])cc1OC | -2.0 | -11.1 | 2.7 | -5.1
CN(C)Cc1cc(C(C)(C)C)cc(C(C)(C)C)c1O | 2.3 | -2.4 | 18.1 | -6.8
CCCOc1ccc(NC(=O)CCC(=O)NC(C)c2ccccc2)cc1 (stereo not given) | 0.0 | . | 13.1 | 16.3
CCOc1ccc(N/C=C/C(=O)c2ccc(OC)cc2)c([N+](=O)[O-])c1 | -0.8 | 58.9* | 2.0 | -1.4
Oc1[nH]c(N=C2N=c3ccccc3=N2)c2ccccc12 | -37.5* | -11.8 | 1.2 | -2.0
CCOc1ccc(C(=O)CSc2nnc3ccccn23)cc1 | 1.1 | -2.3 | 4.1 | 4.5
COc1ccc(/C=N/NC(=O)c2ccc[nH]2)cc1 | 1.1 | . | -5.2 | 2.5
O=[N+]([O-])c1cc(CN2CCOCC2)c2cccnc2c1O | . | 87.3* | . | .
Cc1cc(S(=O)(=O)Nc2c(NC3CCCCC3)c3ccccc3oc2=O)ccc1F | 0.6 | . | 3.5 | 15.0
CC(=O)c1ccc(NC(=S)N2CCN(c3cccc(Cl)c3)CC2)cc1 | -2.0 | -13.6 | 25.7 | -9.2
O=C(Cc1cccc(NC(=O)C2CCN(C(=O)CCc3ccccc3)CC2)c1)Nc1cccc(C(=O)N2CCCC2)c1 | . | . | -1.0 | .
C/C(=N/Nc1ccc(C(=O)O)cc1)c1ccc(O)c(O)c1O | -40.8* | -7.4 | -3.6 | -5.4
CC(=O)c1ccc(N2C(=O)C3C(C2=O)C(C(=O)c2ccc(Cl)cc2)N2CCCC32)cc1 (stereo not given) | . | 88.6* | . | .
O=C(NCCCN1CCOCC1)c1cccc(S(=O)(=O)Nc2ccccc2Cl)c1 | -0.2 | . | -13.4 | -16.9
CN(C(=O)COC(=O)c1ccc2ccccc2n1)C1CCS(=O)(=O)C1 (stereo not given) | -0.4 | 0.6 | + | +
Cc1ccc(C)c(S(=O)(=O)C(C#N)c2nc3ccccc3nc2N2CCCC2)c1 (stereo not given) | -7.7 | 110.3* | -7.1 | -1.7
O=C(NC1CCSc2ccccc21)c1ccccc1Br (stereo not given) | -5.2 | . | 7.1 | -0.4
CCOc1cc2c(cc1/C=C(/C#N)c1ccc(C(=O)O)cc1)OCO2 | -31.9* | -14.2 | -7.7 | -14.6
Cc1cc(C)cc(NC(=O)CSc2nnc(-c3cc(C)[nH]n3)n2N)c1 | 0.1 | . | 8.6 | -0.4
O=C(N/N=C(\c1ccccc1)c1cccnc1)c1cc(O)ccc1O | -0.7 | . | -1.9 | -14.6
CCN(CC)CCCNC(=O)CCC(=O)NNc1nc2ccccc2c2nc(C)nn12 | -54.1* | -5.7 | -16.6 | -2.6
N#C/C(=C/c1ccc(-c2ccccc2)o1)c1nc(-c2cccs2)cs1 | . | 99.0* | 9.7 | 6.8
COc1ccc(-c2nc(CS(=O)CC(=O)NCc3cccnc3)c(C)o2)cc1 (stereo not given) | -2.3 | 135.5* | 0.0 | -3.6
N#CC1=C(N)C(C#N)(C#N)C(c2cccnc2)C2COCC=C12 (stereo not given) | -26.0* | 3.0 | -8.2 | -0.3
SMILES | MEX-5 binding | EBV gp42 inh | ZTA DNA inh | EBNA-1 inhibitor
CC(C)c1ccc(C2C(C#N)=C(N)N3C(=C2C#N)Sc2ccccc23)cc1 (stereo not given) | -120.4* | -33.9 | 1.0 | 6.1
COc1ccc2nc(SCC(=O)N3CCCCC3)c(C#N)cc2c1 | -7.6 | -16.3 | -0.8 | -11.4
O=C(O)c1ccc(-c2ccc(/C=C3\NC(=O)N(Cc4ccc(Cl)cc4)C3=O)o2)cc1Cl | -31.9* | 20.5 | . | .
CN(C)Cc1cc(O)c(CN(C)C)cc1O | -35.3* | -14.2 | 5.0 | 9.2
COc1cc(OC)cc(N(C(=O)CNC(=O)c2ccco2)C(C(=O)NCC2CCCO2)c2ccccc2)c1 (stereo not given) | 0.1 | . | -7.7 | 5.5
COc1ccc2c(c1)c1nc3ccccc3nc1n2CC(=O)OC(C)C | ? | 90.8* | 11.1 | 12.2
COc1ccc(OCc2cc(C(=O)N3CCCC(O)C3)no2)c2ccccc12 (stereo not given) | 1.1 | . | -8.5 | -5.2
Cc1ccc(NC(=O)/C(C#N)=C(\N)C(Cl)(Cl)Cl)nc1 | ? | 137.4* | -15.0 | -8.3
C#CCOCCOCCOCCNc1nc(N2CCN(C(=O)CCCCCCCCCCNC(=O)[C@H](CCCN=C(N)N)n3cc(C[C@@H](C)CC)nn3)CC2)nc(N2CCN(C(=O)CCCCCCCCCCNC(=O)[C@@H]([C@H](C)CC)n3cc(CCCCCN)nn3)CC2)n1 | . | . | 161.3* | 1.3
COc1ccc(N/C=C\C(=O)c2ccc(C)cc2)cc1OC | -47.8* | -12.8 | 17.3 | -7.8
CC1(C)CCCN(C(=O)c2coc(=O)c(Br)c2)C1 | -27.6* | 52.0* | . | .
O=S(=O)(N/N=C/c1ccccc1OCc1ccc(Cl)cc1)c1ccccc1 | 1.1 | -1.3 | 4.2 | 3.6
COc1ccc2nc(SCC(=O)N3CCCCCC3)c(C#N)cc2c1 | 5.0 | -17.3 | -3.9 | -7.7
